The values below come from PubChem BioAssay (NCATS).

Inconclusive results are not listed. A number with no mark means an inactive call. Active and inactive are the calls of the source. The call rests on the fitted dose curve; in most records, active means well fitted cell-killing curve with a large enough effect; inconclusive means small, poorly fitted or top-dose-only effect, or effect the other way; inactive means flat fitted curve, though single readings scatter. *1 amine or outer side, *2 acyl side, *3 side chain or, on linkers, in order; H or OH if unused. Where a SMILES comes first, the peptide text is derived from it. [ ]: non-standard residue; d: D form. ξ: configuration not given here. X4 = CC(C)=CCc1cc(C(O)C(N[*:1])C(=O)[*:2])ccc1O; ξPhe(βξ-Me) = CC(c1ccccc1)C(N)C(=O)O; GABA = NCCCC(=O)O

Common to all, as to experiment: Primary qHTS to identify gynecologic anti-cancer compounds using libraries of approved drugs and bioactive compounds (AID 1345084); further: nearly all actives have a fitted effect of over 55% in size
(In general: In qHTS, concentration-response curves come from the screen itself.)

In experiment [1] the test system is C33A. The following applies: Gynecologic cancer cell panel viability, ATPlite luminescence, 48 h; series mostly up to 57.5 µM. In short, it runs like this:
(§1)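 Five-point cytotoxicity, 48 h drug exposure at 37 C, 5% CO2, on cells seeded 16 h beforehand. ATP content read by ATPlite luminescence.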

Experiment [2] deals with CAOV3. The conditions noted are these: Gynecologic cancer cell panel viability, ATPlite luminescence, 48 h; series mostly up to 57.5 µM. In short, it runs like this:
as §1
On the technique in general: ATP-based viability assays read luminescence as a measure of living cells.

In experiment [3] the test system is CASKI. The following applies: Gynecologic cancer cell panel viability, ATPlite luminescence, 48 h; series mostly up to 57.5 µM. In short, it runs like this: as §1
Experiment [4] relates to Es-2. The conditions noted are these: Gynecologic cancer cell panel viability, ATPlite luminescence, 48 h; series mostly up to 57.5 µM. In short, it runs like this: as §1
The subject of experiment [5] is HeLa. The following applies: Gynecologic cancer cell panel viability, ATPlite luminescence, 48 h; series mostly up to 57.5 µM. A digest of the protocol: as §1
For experiment [6], the system named is Hek293T. The following applies: Gynecologic cancer cell panel viability, ATPlite luminescence, 48 h, control line for the selectivity index; series mostly up to 57.5 µM. In short, it runs like this:
as §1

Experiment [7] relates to JEG-3. The following applies: Gynecologic cancer cell panel viability, ATPlite luminescence, 48 h; series mostly up to 57.5 µM. In short, it runs like this: as §1
In experiment [8] the test system is OV90. The following applies: Gynecologic cancer cell panel viability, ATPlite luminescence, 48 h; series mostly up to 57.5 µM. In short, it runs like this:
as §1

Experiment [9] has as its system PA-1. The following applies: Gynecologic cancer cell panel viability, ATPlite luminescence, 48 h; series mostly up to 57.5 µM. In short, it runs like this: as §1
The subject of experiment [10] is SKOV3. The conditions noted are these: Gynecologic cancer cell panel viability, ATPlite luminescence, 48 h; series mostly up to 57.5 µM. A digest of the protocol:
as §1

In experiment [11] the test system is Tov-21-G. The conditions noted are these: Gynecologic cancer cell panel viability, ATPlite luminescence, 48 h; series mostly up to 57.5 µM. A digest of the protocol: as §1
The test system of experiment [12] is Tov112D. The following applies: Gynecologic cancer cell panel viability, ATPlite luminescence, 48 h; series mostly up to 57.5 µM. In short, it runs like this:
as §1
On the % scale 0 is the no-effect control and ±100 the full control effect; potency means the concentration at half of the fitted maximal effect.

As to `CCCn1c(=O)c2[nH]c(-c3ccc(OCC(=O)O)cc3)nc2n(CCC)c1=O`, the Potency entry in experiment [1], in [2], in [3], in experiment [4], in experiment [5] and in experiment [6] was “inactive” throughout. The Potency entry in [7], in experiment [8], in experiment [9], in experiment [10], in experiment [11] and in experiment [12] was “inactive” each time.
In the case of `Cc1csc(NC(=O)c2ccc(COc3cccc(Cl)c3)o2)n1`, the Potency entry in experiment [1], in experiment [2], in experiment [3], in experiment [4], in experiment [5] and in experiment [6] was “inactive” each time. Further, the Potency entry in [7], in experiment [8], in experiment [9], in experiment [10], in [11] and in experiment [12] was “inactive” in each case.
As to `O=C(O)c1cn(C2CC2)c2cc(N3C[C@@H]4C[C@H]3CN4)c(F)cc2c1=O`, the Potency result in [1], in [2], in [3], in experiment [4], in experiment [5] and in experiment [6] was “inactive” in each case. For the same compound, the Potency entry in [7], in [8], in [9], in experiment [10], in experiment [11] and in experiment [12] was “inactive” each time.
Turning to `C=C[C@H]1[C@H](O[C@@H]2O[C@H](CO)[C@@H](O)[C@H](O)[C@H]2O)OC=C(C(=O)OC)[C@H]1C[C@@H]1c2cc(O)c(O)cc2CCN1C(C)=O`, the Potency entry in experiment [1], in experiment [2], in experiment [3], in [4], in experiment [5] and in experiment [6] was “inactive” each time. Further, the Potency result in [7], in experiment [8], in experiment [9], in experiment [10], in experiment [11] and in experiment [12] was “inactive” throughout.
As for `COc1ccc([C@@]2(O)c3c(ccc4c3OC(C)(CCC=C(C)C)C=C4)NC(=O)[C@@H]2OC)cc1` (stereo partly drawn), the Potency entry in experiment [1], in experiment [2], in experiment [3], in experiment [4], in experiment [5] and in experiment [6] was “inactive” each time. Further, the Potency entry in [7], in experiment [8], in experiment [9], in experiment [10], in experiment [11] and in experiment [12] was “inactive” each time.
Regarding `COC(=O)c1cc(OC)c(O[C@@H]2O[C@@H](C)[C@H](O)[C@@H](O)[C@H]2O)c(OC)c1`, the Potency result in experiment [1], in [2], in experiment [3], in experiment [4], in [5] and in experiment [6] was “inactive” in each case. Further, the Potency entry in experiment [7], in experiment [8], in [9], in experiment [10], in [11] and in experiment [12] was “inactive” in each case.
`CC(C)=CCc1cc(C(O)C2NC(=O)CNC(=O)C(Cc3c[nH]c4ccccc34)NC(=O)C3CCCN3C(=O)CNC(=O)C(C(C)C)NC(=O)CNC2=O)ccc1O` (stereo not drawn) (cyclo(G[X4]GVGPW); configuration not given here): the activity change, negative = cytotoxicity in experiment [1] was 7.59% [at 11.6 µM]; in experiment [2] it was -21.2% [at 11.6 µM]; in experiment [3], -0.505% [at 11.6 µM]; in [4], 0.641% [at 11.6 µM]; in experiment [5], 5.32% [at 11.6 µM]; in experiment [6] it was -0.92% [at 11.6 µM]. Besides, the activity change, negative = cytotoxicity in experiment [7] is 7.66% [at 11.6 µM]; in [8], 5.8% [at 11.6 µM]; in [9] it was -1.16% [at 11.6 µM]; in experiment [10] it was 0% [at 11.6 µM]; in [11], -4.16% [at 11.6 µM]; in experiment [12] it was -6.73% [at 11.6 µM].
Turning to `CC(=O)O[C@H]1[C@H](O[C@H]2[C@@H]3C=CO[C@@H](O[C@@H]4O[C@H](CO)[C@@H](O)[C@H](O)[C@H]4O)[C@@H]3[C@@]3(CO)O[C@@H]23)O[C@@H](C)[C@H](OC(=O)/C=C/c2ccccc2)[C@H]1OC(=O)/C=C/c1ccccc1`, the activity change, negative = cytotoxicity was 1.54% [at 11.6 µM] in [1]; 23.2% [at 11.6 µM] in [2]; 9.13% [at 11.6 µM] in experiment [3]; 2.44% [at 11.6 µM] in experiment [4]; -1.93% [at 11.6 µM] in [5]; -2.9% [at 11.6 µM] in experiment [6]. In addition, the activity change, negative = cytotoxicity in experiment [7] is -3.47% [at 11.6 µM]; in [8] it was 3.4% [at 11.6 µM]; in [9], 16.9% [at 11.6 µM]; in experiment [10], 5.38% [at 11.6 µM]; in [11], -0.504% [at 11.6 µM]; in experiment [12], 5.71% [at 11.6 µM].
For `COC1CC(O[C@H]2CC[C@@]3(C)C(CCC4C3[C@H](OC(C)=O)[C@@H](OC(=O)/C=C/c3ccccc3)[C@]3(C)C(C(C)=O)CC[C@]43O)C2)OC(C)C1OC1CC(OC)C(OC2CC(OC)C(OC3OC(C)C(OC4OC(CO)C(O)C(O)C4O)C(OC)C3O)C(C)O2)C(C)O1` (stereo partly drawn), the activity change, negative = cytotoxicity in experiment [1] is -1.17% [at 6.55 µM]; in experiment [2] it was 6.87% [at 6.55 µM]; in experiment [3] it was 1.19% [at 6.55 µM]; in [4], 0.971% [at 6.55 µM]; in [5], -3.04% [at 6.55 µM]; in [6] it was -2.25% [at 6.55 µM]. Besides, the activity change, negative = cytotoxicity in experiment [7] was -2.34% [at 6.55 µM]; in experiment [8], -0.788% [at 6.55 µM]; in experiment [9], -4.15% [at 6.55 µM]; in [10] it was -2.84% [at 6.55 µM]; in experiment [11], 6.44% [at 6.55 µM]; in experiment [12], -0.487% [at 6.55 µM].
Regarding `C[C@H](NC(=O)CCc1nc2ccccc2c(=O)[nH]1)c1ccccc1`, the Potency entry in experiment [1], in experiment [2], in experiment [3], in experiment [4], in experiment [5] and in experiment [6] was “inactive” throughout. Also, the Potency result in [7], in [8], in [9], in [10], in [11] and in experiment [12] was “inactive” each time.
`CC1CCC2(C(=O)O)CCC3(C)C(=CCC4C5(C)CCC(O)C(C)(CO)C5CCC43C)C2C1(C)O` (stereo not drawn): the Potency result in experiment [1], in experiment [2], in [3], in experiment [4], in experiment [5] and in experiment [6] was “inactive” in each case. The Potency result in [7], in [8], in experiment [9], in experiment [10], in experiment [11] and in experiment [12] was “inactive” in each case.
Turning to `CC1(C)CCCC2(C)C1CC(=O)C13CC(CCC12)C(O)(CO)C3` (stereo not drawn), the Potency entry in experiment [1], in experiment [2], in experiment [3], in [5], in [6] and in [7] was “inactive” in each case. The Potency result in experiment [8], in experiment [9], in [10], in experiment [11] and in [12] was “inactive” in each case. In addition, in [4], the Potency is 4.47 µM (active).
Regarding `CC1(C)CCC(C)(C)c2cc(C3(c4ccc(C(=O)O)cc4)OCCO3)ccc21`, the Potency result in experiment [1], in [2], in [3], in experiment [4], in [5] and in experiment [6] was “inactive” throughout. Besides, the Potency result in experiment [7], in experiment [8], in experiment [9], in [10], in experiment [11] and in experiment [12] was “inactive” in each case.
In the case of `CC1NC(=O)CCCNC(=O)C(Cc2c[nH]c3ccccc23)NC(=O)C(C)NC(=O)C(C(C)C)NC(=O)C(C(C)c2ccccc2)NC(=O)C(C(C)C)NC1=O` (stereo not drawn) (cyclo([GABA]AV[ξPhe(βξ-Me)]VAW); configuration not given here), the Potency entry in experiment [1], in [2], in [3], in [4], in experiment [5] and in experiment [6] was “inactive” throughout. Further, the Potency entry in experiment [7], in experiment [8], in experiment [9], in experiment [10], in [11] and in experiment [12] was “inactive” each time.
